Source: PubChem (SRMLSC)
Rows were chosen to be rich in hits. Some 6.3% of all compounds tested hit in one or more screens of this group.
Spn PMK inh: inhibitors of Streptococcus pneumoniae phosphomevalonate kinase. purified PMK, PK/LDH-coupled NADH absorbance 340 nm. inhibition, % at 10 µM. 0.49% of 65,000 active;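 active means top-ranked compounds by inhibition in the single 10 µM screen, taking a fixed number of the strongest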
Spn MK inh: inhibitors of Streptococcus pneumoniae mevalonate kinase; purified MK, PK/LDH-coupled NADH absorbance 340 nm; inhibition, % at 10 µM; 0.48% of 65,000 active; AID 555;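 active means ranked among the strongest by inhibition in the single 10 µM screen, a fixed top-ranked set picked for dose follow-up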
NADH coupling: inhibition of NAD/NADH coupling enzymes, library profiling | AID 774 | 0.02% of 65,000 active | IC50, µM (titrated, usually from 10 µM) | coupled PK/LDH NADH assays, four targets;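 active means single-dose screening hits from any of four coupled enzyme assays that gave an IC50 when retested across doses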;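 further: the DPM-DC format reads NADH fluorescence rather than 340 nm absorbance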
Abs 340nm: compounds absorbing at 340 nm; AID 708; fold change at 10 µM; compound absorbance at 340 nm, fold over control; 65,000 tested, under 10 active;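 active means at 10 µM dose, initial 340 nm absorbance at least 2 fold that of control wells; inactive means change under 2 fold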;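 further: initial absorbance extrapolated from kinetic A340 decline of NADH oxidation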
Fluor 339 460: intrinsic fluorescence of library compounds, ex339/em460 – biochemical, MLSMR library, data from DPM-DC assay, artefact control, profiling panel. AID 709. 5.5% of 65,000 active. compound autofluorescence, ex339/em460 nm, NADH buffer; hits give high values; 1 = no-compound wells, NADH background. fluorescence fold increase at 10 µM;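 active means at 10 µM, mean starting fluorescence two-fold or more over control wells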;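 further: signal is the first read of a kinetic run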
Spn DPM-DC inh: inhibitors of Streptococcus pneumoniae diphosphomevalonate decarboxylase; purified DPM-DC, PK/LDH coupled NADH fluorescence; calls only at 10 µM; 0.49% of 65,000 active;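 active means the 320 compounds with the highest percent inhibition in the single-dose primary screen, excluding strongly autofluorescent ones, cut at about 32% in these data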;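 further: kinetic rate of NADH fluorescence loss reporting ADP formed by the decarboxylase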
Large screens that a line does not name were inactive; [ ] = another dose, or the depositor's remark.

CCOCCCNC(=O)C(Cc1ccccc1)NC(=O)c1ccco1 (configuration not stated)	none (no result: Spn DPM-DC inh)
CC1CC(C)CN(CCCNC(=O)CNC(=O)Cn2ccc3ccccc3c2=O)C1 (configuration not stated)	none
CCOC(=O)c1cc2c(=O)n3cccc(C)c3nc2n(CCCOC)c1=NC(=O)c1cccnc1	Spn PMK inh 29.0, NADH coupling 13.9µM[fluoresces], Fluor 339 460 2.27 (not shown: Spn DPM-DC inh)
CCS(=O)(=O)Nc1ccc(-c2ccc(NS(=O)(=O)CC)c(OC)c2)cc1OC	none
N#Cc1c(NCCO)nc(NCc2ccccc2)c2c1CCN(Cc1ccccc1)C2	Fluor 339 460 2.2, Spn DPM-DC inh active
Cc1ccc(S(=O)(=O)Nc2cc(C)nn2-c2ccccc2)cc1	none
Cc1ccc(-c2nc(C#N)c(NCCc3ccccn3)o2)cc1	Fluor 339 460 2.63
COc1ccc(-c2nc3n(n2)C(c2ccccc2Cl)C(C(N)=O)=C(C)N3)cc1 (configuration not stated)	none
CCOC(=O)C1=C(CS(=O)(=O)c2ccc(F)c(C)c2)NC(=O)NC1c1ccc(O)c(O)c1 (configuration not stated)	none
Cc1cc(NC(=O)c2ccc3c(c2)C(=O)N(C2CCCCC2)C3=O)no1	none
CCn1c(SCC(=O)Nc2cccc(C(C)=O)c2)nnc1C(C)C	Spn DPM-DC inh active
CCOc1ccccc1NC(=O)c1nc[nH]c1C(=O)Nc1ccccc1OCC	Fluor 339 460 5.25 (not shown: Spn DPM-DC inh)
O=C1CCCC2=C1C(c1ccncc1)c1c(nc(SCc3ccccc3)[nH]c1=O)N2 (configuration not stated)	Fluor 339 460 2.2 (not shown: Spn DPM-DC inh)
O=S(=O)(Nc1ccc2c(c1)nc1n2CCOC1)c1ccc(Cl)cc1	none
COc1cc(-c2nc3ccccn3c2NCC2CCCO2)ccc1O (configuration not stated)	Fluor 339 460 3.7 (not shown: Spn DPM-DC inh)
CCOCCCn1c(=N)c(C(N)=S)cc2c(=O)n3cccc(C)c3nc21	none
CC(=O)Oc1ccc2cc(-c3nc4ccccc4n3C)c(=O)oc2c1	Fluor 339 460 2.1 (not shown: Spn DPM-DC inh)
CCOc1cc(C2C(C(=O)N3CCCCC3)=C(C)NC3=C2C(=O)CCC3)cc(Br)c1O (configuration not stated)	Fluor 339 460 2.5
CCn1c(SC(C)C(=O)OC)nnc1-c1c[nH]c2ccccc12 (configuration not stated)	none
CC(=O)c1cccc(NC(=O)N2CCC(c3nnc(SCC(N)=O)n3C)CC2)c1	none
CC1=CC(C#N)(C#N)C(C#N)(C#N)C(c2ccccc2)N1 (configuration not stated)	Fluor 339 460 3.1
COC(=O)C1=CN(C2CC2)C=C(C(=O)OC)C1c1ccc(C(=O)OC)cc1	Fluor 339 460 2.1 (not shown: Spn DPM-DC inh)
Cc1c(N2C(=O)CSC23C(=O)Nc2ccccc23)c(=O)n(-c2ccccc2)n1C (configuration not stated)	none
O=C(NCc1cccs1)C1CCN(S(=O)(=O)c2cccc3nsnc23)CC1	none
CSCCC(NC(=O)COc1ccccc1)C(=O)N1CCN(c2ccccc2F)CC1 (configuration not stated)	none
Fc1ccc(-c2nn3c(C4COc5ccccc5O4)nnc3s2)cc1 (configuration not stated)	none
COc1ccc2[nH]c(=O)c(CN(C(C)=O)c3cccc(C)c3)cc2c1	Fluor 339 460 3.17
CCS(=O)(=O)N1CCN(C(C)CCc2ccccc2)CC1 (configuration not stated)	Spn MK inh 42
CCn1c(COc2ccccc2C)nnc1SCC(=O)N1CCCCC1	Spn PMK inh 27
CCOC(=O)N1CCN(CC(=O)Nc2c(C(=O)OC)[nH]c3ccccc23)CC1	none
CC1(C)Cc2c(C#N)c(N3CCOCC3)nc(Cc3ccccc3)c2CO1	Fluor 339 460 2.29 (not shown: Spn DPM-DC inh)
O=c1[nH]cnc2c1oc1ccccc12	none
Cc1c(C)c2cc(Cl)c(O)c(CN3CCCC(C)C3)c2oc1=O (configuration not stated)	Fluor 339 460 2.4 (not shown: Spn DPM-DC inh)
CCOC(=O)N1CCC(NC(=O)c2ccc3c(c2)sc2nc(-c4ccc(OC)cc4)cn23)CC1	Fluor 339 460 3.5
O=c1c2ccccc2ncn1Cc1nc2ccccc2s1	none
N#Cc1c(N)n(CCCN2CCOCC2)c2nc3ccccc3nc12	Fluor 339 460 3.9 (not shown: Spn DPM-DC inh)
COc1ccc(NC(C)=O)cc1NC(=O)CCn1c(=O)sc2ccccc21	none
CN(C)c1ccc(CN2CCCCCC2)cc1	none
Cc1cccc(NC(=O)CCCCCN2C(=O)c3ccccc3C2=O)n1	none
Nc1nc2ccccc2nc1N	Fluor 339 460 2.1
O=C(CCCc1c[nH]c2ccccc12)N1CCN(c2ccc(N3CCOCC3)nn2)CC1	Fluor 339 460 2.1 (not shown: Spn DPM-DC inh)
CC(NC(=O)COc1ccccc1)C(c1ccccc1)N1CCN(C)CC1 (configuration not stated)	none
O=C(COc1ccccc1)Nc1nnc(-c2ccccc2)o1	none
O=C(O)C1CSC2(c3ccc4c(c3)OCCO4)CCC(=O)N12 (configuration not stated)	none
O=c1c2ccccc2cnn1-c1nc2ccccc2s1	Fluor 339 460 3 (not shown: Spn DPM-DC inh)
O=c1c2cccc3c2c(nn1CN1CCOCC1)-c1ccccc1-3	Fluor 339 460 2.43
COc1ccc(-c2csc(N3CCC(C(N)=O)(N4CCCCC4)CC3)n2)cc1	none
CCOc1ccc2[nH]c(=O)c(CN(CCO)C(=O)CC)cc2c1	Fluor 339 460 3.1
O=c1c2ccccc2nc2c3ccccc3ncn12	Fluor 339 460 2.3 (not shown: Spn DPM-DC inh)
Cc1cc(C)c2c(n1)nn1c(NCCOCCO)cc(C)nc21	Fluor 339 460 3.9 (not shown: Spn DPM-DC inh)
CC(C)c1ccc2oc(-c3cc(N)ccc3O)nc2c1	none
CC1(C)CC(=O)CC(C)(C)N1OC(=O)c1ccccn1	none
CCOC(=O)C1CCCN(C(=O)c2cnn3c(C(F)F)cc(-c4ccc(C)cc4)nc23)C1 (configuration not stated)	Fluor 339 460 2.31
c1csc(-c2ccc3ccccc3n2)c1	Fluor 339 460 2.6
N#Cc1nc(-c2ccc(Cl)cc2)oc1NCc1cccc2c1OCO2	Fluor 339 460 3.8 (not shown: Spn DPM-DC inh)
COc1ccc(-n2c(N)c(C(=O)NCc3ccco3)c3nc4ccccc4nc32)c(OC)c1	Fluor 339 460 2.9 (not shown: Spn DPM-DC inh)
CCn1nc(-c2ccccc2)c2nc3ccccc3nc21	Fluor 339 460 2.4
CCCC(=O)Nc1ccc(N2CCN(C(=O)c3cccs3)CC2)cc1	none
CCCS(=O)(=O)N1CCN(C(=O)COc2ccc(-c3ccccc3)cc2)CC1	none
COCc1cc(C)[nH]c(=O)c1C#N	Fluor 339 460 2.2 (not shown: Spn DPM-DC inh)
O=S(=O)(Nc1ccc(C(F)(F)F)cc1)c1cnc[nH]1	Spn DPM-DC inh active
CC1S/C(=C(\C#N)C(N)=O)N(c2ccc(F)cc2)C1=O (configuration not stated)	none
Cc1ccc(CCNC(=O)Cn2cccc2)cc1	none
COc1ccc(S(=O)(=O)N2CCC(N3CCCCC3)CC2)cc1	none
